Laboratory results published in PubChem BioAssay (Tox21).
Values without a mark were called inactive. Results filed as inconclusive are left out. Where a call stands in place of a potency, no number is given. Active and inactive are the calls of the source. Unless noted, calls follow the shape of the dose curve; as a rule, active = well fitted curve in the direction sought with a large enough effect in the repeat runs; inconclusive = weak or mixed curves; inactive = no such curve, though single readings can be large; an effect the other way counts as inactive or inconclusive.

Experiments:
[1] = qHTS assay for small molecules that induce genotoxicity in human embryonic kidney cells expressing luciferase-tagged ATAD5 (AID 651632); also: nearly all actives have a fitted effect of over 15% in size
Method in brief: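 Luminescence read-out: after 16 hr compound exposure at 37C, ATAD5-luciferase HEK293T cells received Amplite, 30 min RT, then CCD imaging. A rise in signal marks genotoxic stress.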

[2] = qHTS assay for small molecule agonists of the p53 signaling pathway - cell viability (AID 651633; calls by dose curve; also: nearly all actives have a fitted effect of over 30% in size; also: potency is read from the fitted curve at half-maximal effect;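 as to activity change, negative = cytotoxicity: p53RE-bla HCT reporter cells with a stable beta-lactamase p53 reporter; series mostly up to about 83 µM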)
Method in brief: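 p53RE-bla cells, seeded at 4,000 per well and rested 5 h at 37 C/5% CO2, received compounds in DMSO for 16 h at 37 C. CellTiter-Glo was then added, and luminescence was read after 30 min at room temperature to gauge cytotoxicity.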

[3] = qHTS assay for small molecules that induce genotoxicity in human embryonic kidney cells expressing luciferase-tagged ATAD5 - cell viability (AID 651634; calls by dose curve; also: nearly all actives have a fitted effect of over 25% in size)
Method in brief: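 HEK293T ATAD5-luc cells, 2,000/well; compound 15.5 hr, 37C/5% CO2; CellTiter-Fluor 30 min, 37C; fluorescence read.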

[4] = qHTS assay to test for compound auto fluorescence at 590 nm (red) in HepG2 cells (AID 720674)
Method in brief: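 Intrinsic compound fluorescence in the red window (Ex/Em 540/590 nm) is measured in attached HepG2 cells exposed for 1 hr, DMSO vehicle as baseline, benchmarked to Rose Bengal sodium.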

[5] = qHTS assay to test for compound auto fluorescence at 535 nm (green) in HepG2 cells (AID 720675)
[6] = qHTS assay to test for compound auto fluorescence at 460 nm (blue) in HEK293 cells (AID 720678)
Method in brief: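 Cells were seeded and left to adhere for 4-5 hr at 37C. Compounds were then pin-transferred. After an overnight incubation at 37C under 5% CO2, intrinsic fluorescence at 405/460 nm was measured and referenced to triamterene.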

[7] = qHTS assay to test for compound auto fluorescence at 590 nm (red) in HEK293 cells (AID 720679)
Method in brief: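 Each well held 2,000 HEK293 cells in medium containing 10% dialyzed FBS. Following 4-5 hr attachment at 37C, 23 nL test compound or DMSO was added; plates sat overnight, and red fluorescence (540/590nm) was recorded.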

[8] = qHTS assay for small molecule disruptors of the mitochondrial membrane potential - cell viability (AID 720634; calls by dose curve;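 also: human HepG2 liver cancer cells; series mostly up to about 83 µM; nearly all actives have a fitted effect of over 20% in size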)
Method in brief: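 Luminescence from CellTiter-Glo (ATP content) gave viability in HepG2 cells, read in the same wells as the MMP dye assay after 1 hr compound exposure at 37 C.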

[9] = qHTS assay for small molecule disruptors of the mitochondrial membrane potential (AID 720635); also: potency is read from the fitted curve at half-maximal effect
Method in brief: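 HepG2 cells (2,000/well) attached overnight at 37C, then took compound for 1 hr at 37C, 5% CO2. Mito-MPS dye was added for 30 min; fluorescence was read at 490/535 nm (monomers) and 540/590 nm (aggregates).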

CC1=CC[C@@H]2C[C@H]1C2(C)C
activation [1]: -0.905% [at 17.9 µM]
activity change, negative = cytotoxicity [2]: 5.84% [at 17.9 µM]
activity, negative = cytotoxicity [3]: -7.96% [at 17.9 µM]
fluorescence, relative to Rose Bengal [4]: -0.0358% [at 18.6 µM]
fluorescence, % of fluorescein control [5]: 0.0991% [at 18.6 µM]
fluorescence, % of triamterene [6]: -0.0033% [at 18.6 µM]
fluorescence, % of fluorescent control [7]: -0.712% [at 18.6 µM]

C=Cc1ccc(OC(C)=O)cc1
Potency [1]: inactive
Potency [2]: inactive
Potency [3]: inactive
outcome [8]: inactive
outcome [4]: inactive
outcome [5]: inactive
Potency [6]: inactive

CCCCC(CC)COS(=O)(=O)O (stereo unspecified)
Potency [1]: inactive
Potency [2]: inactive
Potency [3]: inactive
outcome [8]: inactive
Potency [9]: inactive
outcome [4]: inactive
outcome [5]: inactive
Potency [6]: inactive
outcome [7]: inactive

CC/C=C\C/C=C\C/C=C\CCCCCCCC(=O)OCC
Potency [1]: inactive
Potency [2]: 62.5 µM (active)
Potency [3]: inactive
outcome [8]: inactive
outcome [4]: inactive
outcome [5]: inactive
Potency [6]: inactive
outcome [7]: inactive

OCC(CO)n1cnc(-c2ccc(F)cc2)c1-c1ccnc(Oc2ccccc2)n1
Potency [1]: inactive
Potency [2]: inactive
Potency [3]: inactive
outcome [8]: inactive
outcome [4]: inactive
outcome [5]: inactive
Potency [6]: inactive
outcome [7]: inactive

CCCCCCCCCCCCCC(=O)OCC(O)CO (stereo unspecified)
Potency [1]: inactive
Potency [2]: inactive
Potency [3]: inactive
outcome [8]: inactive
outcome [4]: inactive
outcome [5]: inactive
Potency [6]: inactive
outcome [7]: inactive

CC(=O)OCCC(C)CC(C)(C)C (stereo unspecified)
Potency [1]: inactive
Potency [2]: inactive
Potency [3]: inactive
outcome [8]: inactive
Potency [9]: inactive
outcome [4]: inactive
outcome [5]: inactive
Potency [6]: inactive
outcome [7]: inactive

O=C1NC(=O)c2cccc3cccc1c23
Potency [1]: inactive
Potency [2]: inactive
Potency [3]: inactive
outcome [8]: inactive
Potency [9]: 10.9 µM (active)
outcome [4]: inactive
outcome [5]: inactive
Potency [6]: inactive
outcome [7]: inactive

O=C1[C@@H]2[C@H]3CC[C@H](C3)[C@@H]2C(=O)N1CCCCN1CCN(c2ncccn2)CC1
Potency [1]: inactive
Potency [2]: inactive
Potency [3]: inactive
Potency [9]: inactive
outcome [4]: inactive
outcome [5]: inactive
Potency [6]: inactive
outcome [7]: inactive

CCCCCCCCCCCCCOC(=O)CCSCCC(=O)OCCCCCCCCCCCCC
Potency [1]: inactive
Potency [2]: inactive
Potency [3]: inactive
outcome [8]: inactive
fluorescence, relative to Rose Bengal [4]: 0.06% [at 18.6 µM]
fluorescence, % of fluorescein control [5]: -0.0137% [at 18.6 µM]
fluorescence, % of triamterene [6]: 0.0236% [at 18.6 µM]
fluorescence, % of fluorescent control [7]: 0.358% [at 18.6 µM]

CCCOC(=O)c1c(Cl)c(Cl)c(Cl)c(Cl)c1C(=O)OCCC
Potency [1]: inactive
Potency [2]: inactive
Potency [3]: inactive
Potency [9]: 61.1 µM (active)
outcome [4]: inactive
outcome [5]: inactive
Potency [6]: inactive

CC(CCc1ccc(O)cc1)NCCc1ccc(O)c(O)c1 (stereo unspecified)
Potency [1]: inactive
Potency [2]: inactive
Potency [3]: inactive
outcome [8]: inactive
outcome [4]: inactive
outcome [5]: inactive
Potency [6]: inactive

O=C(O)CNC(=O)c1ccccc1I
Potency [1]: inactive
Potency [2]: inactive
Potency [3]: inactive
outcome [8]: inactive
outcome [4]: inactive
outcome [5]: inactive
Potency [6]: inactive
outcome [7]: inactive

COc1cc(S(=O)(=O)Nc2ccccc2)c(OC)cc1N
Potency [1]: inactive
Potency [2]: inactive
Potency [3]: inactive
outcome [8]: inactive
outcome [4]: inactive
outcome [5]: inactive
Potency [6]: inactive
outcome [7]: inactive

COC(C)(C)OC
Potency [1]: inactive
Potency [2]: inactive
Potency [3]: inactive
outcome [8]: inactive
outcome [4]: inactive
outcome [5]: inactive
Potency [6]: inactive
outcome [7]: inactive

CCCCCCCCCCCC(=O)OCC(O)CO (stereo unspecified)
Potency [1]: inactive
Potency [2]: inactive
Potency [3]: inactive
outcome [8]: inactive
outcome [4]: inactive
outcome [5]: inactive
Potency [6]: inactive

CCCCCCCCCCCCCCCC(=O)OCC
Potency [1]: inactive
Potency [2]: inactive
Potency [3]: inactive
outcome [8]: inactive
outcome [4]: inactive
outcome [5]: inactive
Potency [6]: inactive
outcome [7]: inactive

O=C(CCS)OCC(COC(=O)CCS)(COC(=O)CCS)COC(=O)CCS
Potency [1]: inactive
Potency [2]: inactive
Potency [3]: inactive
outcome [4]: inactive
outcome [5]: inactive
Potency [6]: inactive
outcome [7]: inactive

O=C(O)/C=C/c1ccc(O)c(O)c1
Potency [1]: inactive
Potency [2]: inactive
Potency [3]: inactive
outcome [8]: inactive
outcome [4]: inactive
outcome [5]: inactive
Potency [6]: inactive
outcome [7]: inactive

Cc1ccc(N(CC2=NCCN2)c2cccc(O)c2)cc1
Potency [1]: inactive
Potency [2]: inactive
Potency [3]: inactive
outcome [8]: inactive
outcome [4]: inactive
outcome [5]: inactive
Potency [6]: inactive
outcome [7]: inactive

CC(=O)NNC(C)=O
Potency [1]: inactive
Potency [2]: inactive
Potency [3]: inactive
outcome [8]: inactive
outcome [4]: inactive
outcome [5]: inactive
Potency [6]: inactive
outcome [7]: inactive

O=C(O)CO
Potency [1]: inactive
Potency [2]: inactive
Potency [3]: inactive
outcome [4]: inactive
outcome [5]: inactive
Potency [6]: inactive
outcome [7]: inactive

CC(C)C1CCC(C(=O)N[C@H](Cc2ccccc2)C(=O)O)CC1 (stereo partly specified)
Potency [1]: inactive
Potency [2]: inactive
Potency [3]: inactive
outcome [8]: inactive
outcome [4]: inactive
outcome [5]: inactive
Potency [6]: inactive
outcome [7]: inactive

COc1cc(OC)c2ccc(=O)oc2c1
Potency [1]: inactive
Potency [2]: inactive
Potency [3]: inactive
outcome [8]: inactive
outcome [4]: inactive
outcome [5]: inactive

CC(C)(C)C(O)/C=C/c1ccc2c(c1)OCO2 (stereo unspecified)
Potency [1]: inactive
Potency [2]: inactive
Potency [3]: inactive
outcome [8]: inactive
outcome [4]: inactive
outcome [5]: inactive
Potency [6]: inactive
outcome [7]: inactive

CC(C)COC(=O)c1ccc(O)cc1
Potency [1]: inactive
Potency [2]: inactive
Potency [3]: inactive
Potency [9]: 12.2 µM (active)
outcome [4]: inactive
outcome [5]: inactive
Potency [6]: inactive
outcome [7]: inactive

CC(=O)C(=O)CC(C)C
Potency [1]: inactive
Potency [2]: inactive
Potency [3]: inactive
outcome [8]: inactive
Potency [9]: inactive
outcome [4]: inactive
outcome [5]: inactive
Potency [6]: inactive
outcome [7]: inactive

COC1CCC=CO1 (stereo unspecified)
Potency [1]: inactive
Potency [2]: inactive
outcome [8]: inactive
Potency [9]: inactive
outcome [4]: inactive
outcome [5]: inactive
Potency [6]: inactive
outcome [7]: inactive

CCN(CC)c1cccc(O)c1
Potency [1]: inactive
Potency [2]: inactive
Potency [3]: inactive
outcome [4]: inactive
outcome [5]: inactive
Potency [6]: inactive
outcome [7]: inactive

COC(=O)C1=C(C)NC(C)=C(C(=O)OC(C)(C)CN(C)CCC(c2ccccc2)c2ccccc2)C1c1cccc([N+](=O)[O-])c1 (stereo unspecified)
Potency [1]: inactive
Potency [9]: 5.96 µM (active)
outcome [4]: inactive
outcome [5]: inactive
Potency [6]: inactive
